Test results: PubChem BioAssay (NCI)
The panel holds about 83,000 compounds, 20% with a hit somewhere; the sample as a whole holds those more often.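 Plates (96-well) were seeded with cells, treated with compound at one concentration, and incubated for 48 hours before percent growth was determined.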 Activity calls are given as the source filed them. Rule for the calls: active = growth percent below 10; inactive = the rest.

Columns and labels:
Test in all cases: NCI-60 one-dose screen, 48 h (100 = growth as untreated, 0 = no growth, -100 = all killed)
Conditions in all cases: 10 µM unless noted
[1] = system: DU-145 prostate
[2] = system: K-562 leukemia
[3] = system: MALME-3M melanoma
[4] = system: MDA-MB-231 breast
[5] = system: RXF 393 renal
[6] = system: SF-268 CNS
[7] = system: SF-295 CNS
[8] = system: SF-539 CNS
[9] = system: UACC-257 melanoma
[10] = system: M14 melanoma
[11] = system: HCT-15 colon
[12] = system: HT29 colon
[13] = system: SNB-75 CNS
[14] = system: SNB-19 CNS
[15] = system: U251 CNS
[16] = system: SK-MEL-5 melanoma
[17] = system: UACC-62 melanoma
[18] = system: LOX IMVI melanoma
[19] = system: SK-MEL-28 melanoma
[20] = system: PC-3 prostate

Measured: growth

NCC(=O)NS(=O)(=O)OC[C@H]1O[C@@H](n2cnc3c(N)ncnc32)[C@H](O)[C@@H]1O
inactive: [9] 27.4% | [11] 11.4% | [17] 30.7%
active: [1] -31.7% | [2] 7.38% | [3] -2.82% | [4] 2.61% | [5] -36.6% | [6] 3.78% | [7] -33.7% | [8] -9.36% | [10] -23.1% | [12] 6% | [13] -6.72% | [14] -6.06% | [15] -39.3% | [16] -0.341% | [18] -45.6% | [19] 8.36%

CN(C)c1ccc(/C=N/n2c(-c3cc(F)c(Cl)cc3Cl)nn(CN3CCOCC3)c2=S)cc1
inactive: [1] 106% | [2] 82.7% | [3] 87.6% | [4] 99.8% | [5] 110% | [6] 119% | [7] 96.1% | [8] 97.1% | [9] 91.9% | [10] 82.6% | [11] 103% | [12] 110% | [13] 97.7% | [14] 99.4% | [15] 89% | [20] 103% | [16] 92.3% | [17] 94.8% | [18] 96.1% | [19] 108%

CC[C@@]1(O)C(=O)OCc2c1cc1n(c2=O)Cc2c-1nc1ccccc1c2/C=N/OC(C)(C)C
active: [1] 6.82% | [2] 7.64% | [3] -15.3% | [5] -47.5% | [6] 2.41% | [7] -1.63% | [8] -24.4% | [9] -44% | [10] -18% | [12] -13.9% | [13] 0.198% | [14] 5.74% | [15] -37.4% | [16] -66.3% | [17] -58.6% | [18] -58.5%
inactive: [4] 24.2% | [11] 11.2% | [19] 14.3%

C#C[C@H](O)/C=C/CCCCCCC#C[C@H](O)CC[C@@H](O)C#CCCCCCC/C=C/[C@@H](O)C#C
inactive: [1] 95.7% | [2] 11.7% | [4] 63.1% | [5] 104% | [6] 85.1% | [7] 87.4% | [8] 75.9% | [9] 101% | [10] 93.1% | [11] 80.4% | [12] 80.6% | [13] 85.1% | [14] 101% | [15] 89.3% | [20] 80.7% | [16] 91.9% | [17] 80% | [19] 101%
active: [3] -32.9% | [18] -71.2%

CC(C)CNCC(O)COc1ccc(C(C)(C)c2ccc(OCC(O)CNCC(C)C)cc2)cc1 (centres undefined)
active: [2] -60% | [3] -63.1% | [4] -14.4% | [8] -41.1% | [9] -37.4% | [10] -57.5% | [12] -8.67% | [15] -5.63% | [16] -95% | [17] -65.2% | [18] -79.9% | [19] -60.5%
inactive: [1] 44.7% | [5] 41.8% | [6] 55.3% | [7] 32.4% | [11] 20.1% | [13] 63.9% | [14] 51.7%

Cc1ccc[n+](CC(=O)c2cccc3ccccc23)c1
inactive: [1] 115% | [2] 102% | [3] 97.3% | [4] 130% | [5] 105% | [6] 103% | [7] 97.1% | [8] 93.2% | [9] 112% | [10] 98.3% | [11] 102% | [12] 102% | [13] 96.2% | [14] 107% | [15] 106% | [16] 99.7% | [17] 111% | [18] 104% | [19] 105%

CN(C)CCNc1nc2ccccc2c2c(=O)c3ccccc3sc12
inactive: [3] 12.2% | [6] 26.3% | [8] 36.7% | [9] 28.8% | [13] 30.6% | [14] 47.6% | [15] 17.8% | [20] 21%
active: [1] 8.96% | [2] -35.1% | [4] -11.6% | [5] 6.42% | [7] 0.247% | [10] -54.7% | [11] 8.83% | [12] -0.107% | [16] -83.1% | [17] -33% | [18] -91.6% | [19] -25.3%

CS(=O)(=O)OCC(COS(C)(=O)=O)C(c1ccccc1)c1ccccc1
inactive: [1] 129% | [2] 101% | [3] 99.7% | [4] 96.5% | [5] 97.4% | [6] 109% | [7] 97.2% | [8] 118% | [9] 111% | [10] 106% | [11] 108% | [12] 100% | [13] 96.2% | [14] 105% | [15] 107% | [16] 107% | [17] 90.3% | [18] 99.7% | [19] 114%

CCOC(=O)CSc1nnc(-c2cc3c([nH]c4ccccc43)c(-c3cccc(O)c3)n2)n1-c1ccc(C)cc1
active: [1] -0.541%
inactive: [2] 16.8% | [3] 80.3% | [4] 45% | [5] 79.5% | [6] 74.7% | [7] 99.9% | [8] 78% | [9] 91.3% | [10] 44.5% | [11] 42.7% | [12] 43% | [13] 63.3% | [14] 97.3% | [15] 54.9% | [20] 15.1% | [16] 94.1% | [17] 85.2% | [18] 32.6% | [19] 79.9%

CCC(N)(C(=O)O)c1ccc(F)cc1 (centres undefined)
inactive: [1] 108% | [2] 91.9% | [3] 112% | [4] 110% | [5] 123% | [6] 102% | [7] 108% | [8] 109% | [9] 86.2% | [10] 103% | [11] 104% | [12] 94.9% | [13] 113% | [14] 107% | [15] 90.7% | [16] 99.9% | [17] 112% | [18] 96% | [19] 112%

CC(C)(c1ccc(OCC(O)CNCc2ccco2)cc1)c1ccc(OCC(O)CNCc2ccco2)cc1 (centres undefined)
inactive: [1] 92% | [2] 60.8% | [3] 98% | [4] 62.4% | [5] 76.4% | [6] 77.7% | [7] 95.2% | [8] 89.7% | [9] 92.8% | [10] 92.1% | [11] 82.8% | [12] 78.5% | [13] 80.1% | [14] 96.4% | [15] 70.1% | [16] 91.7% | [17] 104% | [18] 86.1% | [19] 101%

COc1ccc(-c2nnc(SCC(=O)Nc3ccc(C(=O)/C=C/c4ccc(Cl)cc4)cc3)o2)cc1OC
active: [3] 5.79%
inactive: [1] 78.9% | [2] 52% | [4] 76.3% | [5] 95.9% | [6] 82.2% | [7] 80.4% | [8] 54.5% | [9] 91.4% | [10] 81.7% | [11] 81.3% | [12] 89.8% | [13] 71.4% | [14] 84.6% | [15] 88.5% | [16] 56.7% | [17] 62.7% | [18] 79% | [19] 82.2%

CN1CCN(CC(=O)N(C)c2ccc(N=C(c3ccccc3)c3c(O)[nH]c4ccc(C#N)cc34)cc2)CC1
active: [5] 3.21% | [8] -20.2% | [13] 3.45%
inactive: [1] 32.8% | [2] 11% | [3] 35.5% | [4] 42.5% | [6] 32% | [7] 18.2% | [9] 78.5% | [10] 30.7% | [11] 64.7% | [12] 10.7% | [14] 61.1% | [15] 35.8% | [20] 36.4% | [16] 25.8% | [17] 68.1% | [18] 13.2% | [19] 53%

CC1(C)Cc2c(Br)c(Br)c(Br)c(OCC(O)CN3CCN(c4ccccn4)CC3)c2O1 (centres undefined)
inactive: [1] 106% | [2] 36.4% | [3] 88.2% | [4] 57.4% | [5] 99.7% | [6] 79.1% | [7] 81.5% | [8] 95.1% | [9] 105% | [10] 99.2% | [11] 79.7% | [12] 69.7% | [13] 187% | [14] 101% | [15] 82.3% | [16] 63.5% | [17] 92.9% | [18] 68.6% | [19] 115%

CNCCCOc1c(Br)cc(CCNC(=O)/C(Cc2ccc(OC)c(Br)c2)=N/O)cc1Br
inactive: [1] 61.2% | [4] 26.8% | [5] 45.3% | [6] 53% | [7] 19.8% | [8] 32.1% | [11] 22.9% | [13] 50.6% | [14] 50.3% | [15] 27.5% | [16] 38.9%
active: [2] -21.6% | [3] 1.79% | [9] 4.02% | [10] -55.9% | [12] 5.72% | [17] 9.73% | [18] -35.4% | [19] -21.7%

O=C1C(Cl)=C(Nc2cccc3cc4ccccc4nc23)C(=O)c2ccccc21
active: [12] 4.99%
inactive: [1] 44% | [2] 27.9% | [3] 48.9% | [4] 44% | [5] 65.2% | [6] 45% | [7] 53.8% | [8] 40.7% | [9] 45.6% | [10] 56.4% | [11] 41.4% | [13] 71.9% | [14] 44.6% | [15] 41.8% | [16] 69.5% | [17] 70.1% | [18] 33.9% | [19] 102%
